Experimental data: PubChem BioAssay AID2111 (National Center for Advancing Translational Sciences (NCATS), 2009)
Where “and” joins values, the source holds several entries; their conditions need not be identical. Equal values may be shown once. Calls of active or inactive are those of the source. Calls come from the whole dose curve; as a rule, active = well fitted curve in either direction with a large enough effect; inconclusive = small, poorly fitted or top-dose-only effect; inactive = no such curve, though single readings can be large or run the other way.

These molecules were tested against Lysosomal alpha-glucosidase (Homo sapiens) (UniProt P10253) (assay: Confirmation of Inhibitors and Activators of Human alpha-Glucosidase From Spleen Homogenate Using an Alternate Red Fluorescent Susbtrate). Settings: resorufin-glucoside fluorescence; series mostly up to 62.8 µM; activity change, negative = inhibition: at the top concentration.
Source text: NIH Chemical Genomics Center [NCGC] NIH Molecular Libraries Probe Production centers Network [MLPCN] MLPCN Grant: 1R03MH084841-01 Assay Submitter (PI): Wei Zheng NCGC Assay Overview: Alpha-glucosidase is responsible for hydrolysis of terminal, non-reducing 1,4-linked alpha-D-glucose residues with release of alpha-D-glucose. It is a lysosomal hydrolase that is required for the degradation of a small percentage (1-3%) of cellular glycogen in human. Deficiency of this enzyme results in glycogen-storage disease type II (GSDII), also referred to as Pompe disease, an autosomal recessive disorder. Structurally normal glycogen is accumulated in lysosomes and cytoplasm in affected patients, primarily in muscle tissues. Excessive glycogen storage within lysosomes may interrupt normal functioning of other organelles and leads to cellular injury. In turn, this leads to enlargement and dysfunction of the entire organ involved (eg, cardiomyopathy and muscle weakness). It has reported that the improper folding and trafficking of alpha-glucosidase resultinged from the genetic mutations may account for a significant number of Pomrope patients. […] We optimized this alpha-glucosidase assay in 1536-well plate format for identifying the novel small molecule inhibitors with the structures other than the sugar analogs in order to develop the new pharmacological chaperones. In particular, this assay is directed towards discovering compounds active in a more natural setting, tissue homogenate, that may have been missed by screens of the purified enzyme under more stringent conditions. This assay attempted to confirm hits from the primary screening using an alternate fluor than the primary screen used.
NCGC Assay Protocol Summary: This is a fluorogenic enzyme assay with Resorufin-alpha-D-glucopyranoside as the substrate and human spleen homogenate containing alpha-glucosidase as the enzyme preparation. Upon hydrolysis of this fluorogenic substrate, the resulting product, resorufin (which excites at 573 nm and emits at 610 nm) can be detected by a fluorescence plate reader. Data were normalized to the controls for basal activity (without enzyme) and 100% activity (with enzyme). The AC50 values were determined from concentration-response data modeled with the standard Hill equation. Assay buffer: 50 mM citric acid (titrated with potassium phosphate to pH 5.0), 0.01% Tween-20 (pH 5.0 is an optimal condition for this enzyme assay) 1536-well assay protocol for the alpha-glucosidase from human spleen homogenate: (1) Add 2 ul/well spleen homogenate (1 ug) (2) Add 23 nL compounds in DMSO solution. The final titration was 0.5 nM to 58 uM. (3) Add 2 ul of substrate (1 mM final) (4) Incubate at 37 C for 40 min (5) Add 2 ul stop solution (1M NaOH and 1M Glycine mixture, pH 10) (6) Detect the assay plate in a ViewLux plate reader (PerkinElmer) with […]. Keywords: Alpha-glucosidase, Pompe Disease, pharmacological chaperone, chaperone therapy, high throughput screening, alpha-glucosidase inhibitor, MLSMR, MLSCN, NIH Roadmap, qHTS and NCGC
In the case of COc1ccc(CCn2c(=S)[nH]c(=O)c3nccnc32)cc1OC, the “activity change, negative = inhibition” value is reported as 5.44% (inactive).
In the case of CC(=O)N1CCN(S(=O)(=O)c2ccc3c(c2)CC(=O)N3)CC1, the Potency is reported as 14.9 µM [inhibitor] (active).
CCCN1CNc2c(c(=O)[nH]c(=S)n2CCC(C)(C)C)C1 was tested, and the “activity change, negative = inhibition” value was 2.22% (inactive).
For CCCN1CNc2c(c(=O)[nH]c(=S)n2CCc2ccc(OC)c(OC)c2)C1, the Potency was 8.91 µM (active).
CCCN1CNc2c(c(=O)[nH]c(=S)n2CCc2cccc(OC)c2OC)C1 was tested, and the Potency was 15.8 µM (active).
For CCCN1CNc2c(c(=O)[nH]c(=O)n2CCc2ccc(OC)c(OC)c2)C1, the Potency was 15.8 µM (active).
In the case of CCCN1CNc2c(c(=O)[nH]c(=S)n2CCc2cc(C)ccc2C)C1, the Potency is reported as 8.91 µM (active).
O=C1Cc2cc(S(=O)(=O)N3CCNCC3)ccc2N1 was tested, and the “activity change, negative = inhibition” value was -0.948% (inactive).
For N#Cc1ccc(N2CCN(S(=O)(=O)c3ccc4c(c3)CC(=O)N4)CC2)cc1, the Potency was 1.63 µM [inhibitor] (active).
With CCCN1CNc2c(c(=O)[nH]c(=S)n2CCc2cc(Cl)cc(Cl)c2)C1 the Potency was 12.6 µM (active).
With COc1ccc(CCn2c(=S)[nH]c(=O)c3c(C)cc(C)nc32)cc1OC the “activity change, negative = inhibition” value was 5.96% (inactive).
With O=C1Cc2cc(S(=O)(=O)N3CCN(c4ccc(CO)cc4)CC3)ccc2N1 the Potency was 13 µM [inhibitor] (active).
With CCCCN1C[C@H](O)[C@@H](O)[C@H](O)[C@H]1CO the “activity change, negative = inhibition” value was -94.3% (inactive).
With CCCN1CNc2c(c(=O)[nH]c(=S)n2CCc2ccsc2)C1 the Potency was 28.2 µM (active).
CCCN1CNc2c(c(=O)[nH]c(=S)n2CCc2ccccc2Cl)C1 was tested, and the Potency was 11.2 µM (active).
For CCCN1CNc2c(c(=O)[nH]c(=S)n2CCc2ccccc2OC)C1, the Potency was 14.1 µM (active).
For CCCN1CNc2c(c(=O)[nH]c(=S)n2CCC(C)C)C1, the “activity change, negative = inhibition” value was -2.72% (inactive).
In the case of CCCN1CNc2c(c(=O)[nH]c(=S)n2CCCc2ccccc2)C1, the Potency is reported as 35.5 µM (active).
For CC(=O)c1ccc(N2CCN(S(=O)(=O)c3ccc4c(c3)C(=O)OC4)CC2)cc1, the “activity change, negative = inhibition” value was 9.03% (inactive).
For CCCN1CNc2c(c(=O)[nH]c(=S)n2CCc2cc(C)cc(C)c2)C1, the Potency was 4.47 µM (active).
c1csc(-c2nc(NCC3CCCO3)c3ccccc3n2)c1 (stereo not given) was tested, and the “activity change, negative = inhibition” value was 1.37% [at 32.4 µM] (inactive).
CC(=O)c1ccc(N2CCN(S(=O)(=O)c3ccc4c(c3)CCCN4C(C)=O)CC2)cc1 was tested, and the “activity change, negative = inhibition” value was 10.5% (inactive).
For CC(=O)Nc1ccc(S(=O)(=O)N2CCN(c3ccc(C(C)=O)cc3)CC2)cc1, the “activity change, negative = inhibition” value was 6% (inactive).
With CCCN1CNc2c(c(=O)[nH]c(=S)n2CCc2cccc(Cl)c2Cl)C1 the Potency was 0.891 µM (active).
COc1ccc(CCn2c3c(c(=O)[nH]c2=S)CN(C(C)C)CN3)cc1OC was tested, and the Potency was 12.6 µM (active).
With CC(=O)c1ccc(N2CCN(S(=O)(=O)c3ccc4c(c3)C(Cl)(Cl)C(=O)N4)CC2)cc1 the Potency was 20.6 µM [inhibitor] (active) and 32.6 µM [inhibitor] (active).
CCCN1CNc2c(c(=O)[nH]c(=S)n2CCc2cccc(Cl)c2)C1 was tested, and the Potency was 15.8 µM (active).
With O=S(=O)(c1ccc(Cl)cc1)N1CCN(c2nc(Nc3cc(Cl)ccc3O)nc3ccccc23)CC1 the “activity change, negative = inhibition” value was 7.06% [at 32.4 µM] (inactive).
With COc1cccc(CCn2c(N)cc(=O)[nH]c2=S)c1OC the “activity change, negative = inhibition” value was 8.02% (inactive).
With CCCN1CNc2c(c(=O)[nH]c(=S)n2CCc2c(Cl)cccc2Cl)C1 the Potency was 5.01 µM (active).
With O=Cc1ccc(N2CCN(S(=O)(=O)c3ccc4c(c3)CC(=O)N4)CC2)cc1 the Potency was 5.17 µM [inhibitor] (active).
In the case of O=C1Cc2cc(S(=O)(=O)N3CCN(c4ccc(Br)cc4)CC3)ccc2N1, the “activity change, negative = inhibition” value is reported as -12.5% [at 130 µM] (inactive).
In the case of CCCN1CNc2c(c(=O)[nH]c(=S)n2CCc2c(OC)cccc2OC)C1, the Potency is reported as 35.5 µM (active).
In the case of CC(=O)c1ccc(N2CCN(S(=O)(=O)c3ccc4c(c3)oc(=O)n4C)CC2)cc1, the “activity change, negative = inhibition” value is reported as 4.41% (inactive).
For CCCN1CNc2c(c(=O)[nH]c(=S)n2CCc2c(C)cccc2C)C1, the Potency was 2.82 µM (active).
CC(=O)c1ccc(N2CCN(C(=O)c3ccc4c(c3)CC(=O)N4)CC2)cc1 was tested, and the “activity change, negative = inhibition” value was -5.87% (inactive).
In the case of CCCN1CNc2c(c(=O)[nH]c(=S)n2CCc2cccc(C)c2)C1, the Potency is reported as 15.8 µM (active).
In the case of COc1ccc(CCn2c3c(c(=O)[nH]c2=S)CN(c2ccccc2)CN3)cc1OC, the Potency is reported as 25.1 µM (active).
For COc1ccc(CCn2c(=S)[nH]c(=O)c3[nH]cnc32)cc1OC, the “activity change, negative = inhibition” value was 7.23% (inactive).
In the case of CC(=O)c1ccc(N2CCN(S(=O)(=O)c3ccc(N4CCCC4=O)cc3)CC2)cc1, the “activity change, negative = inhibition” value is reported as 2.9% (inactive).
